# In PubChem BioAssay:
# Calls of active or inactive are those of the source.
# How the values were obtained:
# [1] = anti-His antibody binders, primary screen, artefact control for SMM control protein annotation, biochemical, small-molecule microarray, 635 nm fluorescence (AID 1128); settings: anti-His Alexa647 antibody binding, higher = more signal;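 further: score merges feature fluorescence with signal-to-noise for each printed compound spot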
# [2] = tested on: Human papillomavirus type 1a E7 protein (residues 1-88); experiment: HPV1a E7 small-molecule binders, primary screen, biochemical, small-molecule microarray, residues 1-88, 635 nm (AID 1129); settings: small-molecule microarray binding, fluorescence 635 nm; higher = more signal
# [3] = molecular target: Focal adhesion kinase 1 (Homo sapiens) (UniProt Q05397); experiment: small-molecule microarray binders of FAK, primary screen, biochemical, 635/667 nm fluorescence, BSA, DTT (AID 1130); settings: PTK2 binding, 635 nm fluorescence, higher = more signal;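 further: composite of spot emission at 667 nm and signal to noise over triplicate slides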
# Sequence of Focal adhesion kinase 1 (Homo sapiens) (Q05397 whole entry, looked up): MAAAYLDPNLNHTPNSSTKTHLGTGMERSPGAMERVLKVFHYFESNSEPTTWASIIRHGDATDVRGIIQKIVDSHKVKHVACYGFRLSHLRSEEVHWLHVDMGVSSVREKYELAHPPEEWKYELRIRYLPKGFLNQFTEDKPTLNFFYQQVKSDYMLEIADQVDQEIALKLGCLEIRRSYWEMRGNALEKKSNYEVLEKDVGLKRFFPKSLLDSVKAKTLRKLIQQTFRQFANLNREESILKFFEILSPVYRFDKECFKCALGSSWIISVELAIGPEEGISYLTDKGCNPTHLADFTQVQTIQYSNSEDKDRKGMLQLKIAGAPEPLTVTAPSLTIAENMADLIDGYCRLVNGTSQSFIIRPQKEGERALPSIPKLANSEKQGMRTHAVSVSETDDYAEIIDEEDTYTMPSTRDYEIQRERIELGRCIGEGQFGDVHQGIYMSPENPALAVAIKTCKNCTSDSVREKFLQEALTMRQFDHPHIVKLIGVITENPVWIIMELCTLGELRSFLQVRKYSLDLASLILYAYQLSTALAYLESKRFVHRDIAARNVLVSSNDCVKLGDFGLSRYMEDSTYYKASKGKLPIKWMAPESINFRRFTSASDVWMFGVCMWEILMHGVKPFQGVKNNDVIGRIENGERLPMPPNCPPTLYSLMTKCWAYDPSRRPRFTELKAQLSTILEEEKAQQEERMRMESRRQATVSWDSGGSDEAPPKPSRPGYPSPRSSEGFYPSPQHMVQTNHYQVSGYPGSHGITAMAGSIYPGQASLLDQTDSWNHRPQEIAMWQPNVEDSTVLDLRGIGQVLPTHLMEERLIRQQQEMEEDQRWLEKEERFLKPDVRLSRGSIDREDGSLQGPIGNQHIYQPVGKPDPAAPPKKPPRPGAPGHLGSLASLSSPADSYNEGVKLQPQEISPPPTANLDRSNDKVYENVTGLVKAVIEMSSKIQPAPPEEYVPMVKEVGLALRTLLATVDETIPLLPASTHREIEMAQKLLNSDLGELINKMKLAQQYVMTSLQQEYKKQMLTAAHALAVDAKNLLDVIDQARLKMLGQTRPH
# [4] = tested on: Fibrinogen (Alexa647-labelled); experiment: fibrinogen binders on compound microarrays, profiling panel, artefact control for SMM control-protein annotation, biochemical, small-molecule microarray, 635/667 nm fluorescence (AID 1131); settings: fibrinogen-A647 binding fluorescence, higher = more signal;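 further: z-score merges 667 nm fluorescence with per-spot signal-to-noise over triplicate slides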
# [5] = molecular target: Follistatin (Homo sapiens) (UniProt P19883); experiment: follistatin binders on small-molecule microarrays, primary screen, biochemical, small-molecule microarray, 635/667 nm fluorescence (AID 1132); settings: FST binding, 635 nm fluorescence, higher = more signal
# Sequence of Follistatin (Homo sapiens) (P19883 whole entry, looked up): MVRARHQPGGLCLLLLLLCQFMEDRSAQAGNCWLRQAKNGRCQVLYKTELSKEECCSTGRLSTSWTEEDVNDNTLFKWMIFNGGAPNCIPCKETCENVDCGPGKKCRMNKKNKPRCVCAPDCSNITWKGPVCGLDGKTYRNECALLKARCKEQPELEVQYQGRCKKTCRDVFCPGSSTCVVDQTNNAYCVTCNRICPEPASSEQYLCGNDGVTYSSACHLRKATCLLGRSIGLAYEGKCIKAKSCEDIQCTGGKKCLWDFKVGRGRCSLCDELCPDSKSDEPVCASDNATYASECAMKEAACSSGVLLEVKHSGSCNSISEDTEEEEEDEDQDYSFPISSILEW
# [6] = molecular target: Fibroblast growth factor 2 (Homo sapiens) (UniProt P09038); experiment: FGF2 binders on small-molecule microarrays, primary screen, biochemical, small-molecule microarray, 635/667 nm fluorescence (AID 1133); settings: small-molecule microarray binding, FGF2, fluorescence 635/667; higher = more signal
# Sequence of Fibroblast growth factor 2 (Homo sapiens) (P09038 whole entry, looked up): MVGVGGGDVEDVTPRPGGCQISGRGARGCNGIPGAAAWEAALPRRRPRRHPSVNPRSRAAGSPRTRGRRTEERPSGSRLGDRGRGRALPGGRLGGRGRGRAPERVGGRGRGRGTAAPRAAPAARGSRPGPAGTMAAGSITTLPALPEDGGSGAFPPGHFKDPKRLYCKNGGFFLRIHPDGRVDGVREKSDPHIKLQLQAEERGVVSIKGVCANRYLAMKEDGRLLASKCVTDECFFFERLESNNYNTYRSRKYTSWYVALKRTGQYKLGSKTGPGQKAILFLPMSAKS
# [7] = mitochondrial membrane potential change in A549 cells, profiling panel, cell-based, JC-1 fluorescence, basal, 24 h, 100 nL (AID 1138); settings: higher = more signal;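 further: A549 lung adenocarcinoma cells under basal conditions with no added stimulus; test concentration not given here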
# Lefty1 = Lefty1 binders on small-molecule microarrays, primary screen, biochemical, small-molecule microarray, 635/667 nm fluorescence (AID 1139); settings: small-molecule microarray binding, fluorescence 635/667; higher = more signal
# [8] = tested on: wheat germ agglutinin (Triticum aestivum), Alexa647-labelled; experiment: wheat germ agglutinin binders on compound microarrays, profiling panel, artefact control for SMM control-protein annotation, biochemical, small-molecule microarray, 635/667 nm fluorescence (AID 1140); settings: WGA-A647 binding, 635 nm fluorescence, higher = more signal;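 further: score merges 667 nm feature emission with signal to noise over triplicate slides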
# [9] = molecular target: Luciferin 4-monooxygenase (Photinus pyralis) (UniProt P08659); experiment: firefly luciferase enzyme inhibitors, primary screen, biochemical, luminescence, purified enzyme, 2006 set (AID 1141); settings: SteadyGlo luminescence, 30 min, higher = more signal, called active from +8 up or from −8 down;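 further: cell-free assay with purified firefly luciferase at 100 ng per well in PBS; test concentration not given here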
# Sequence of Luciferin 4-monooxygenase (Photinus pyralis) (P08659 whole entry, looked up): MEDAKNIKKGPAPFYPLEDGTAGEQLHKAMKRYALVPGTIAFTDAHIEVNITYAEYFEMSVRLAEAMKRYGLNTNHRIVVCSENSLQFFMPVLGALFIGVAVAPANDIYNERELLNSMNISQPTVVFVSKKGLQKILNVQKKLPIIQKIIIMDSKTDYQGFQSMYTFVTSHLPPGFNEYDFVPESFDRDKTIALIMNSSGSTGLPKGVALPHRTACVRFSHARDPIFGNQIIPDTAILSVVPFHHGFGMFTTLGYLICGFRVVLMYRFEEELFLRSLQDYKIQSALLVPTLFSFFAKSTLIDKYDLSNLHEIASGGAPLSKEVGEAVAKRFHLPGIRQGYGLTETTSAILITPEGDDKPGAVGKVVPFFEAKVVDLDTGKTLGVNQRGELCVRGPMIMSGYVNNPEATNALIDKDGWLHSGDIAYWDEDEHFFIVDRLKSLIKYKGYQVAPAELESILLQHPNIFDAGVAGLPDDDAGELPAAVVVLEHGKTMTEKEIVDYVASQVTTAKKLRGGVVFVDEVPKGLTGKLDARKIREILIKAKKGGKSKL
smiles,measurement,setting,value
CO[C@H]1O[C@H](CO)[C@@H](OC(=O)Nc2ccccc2)[C@H](OC(=O)Nc2ccccc2)[C@@H]1OC(=O)Nc1ccccc1,composite z-score,[1],0.865
same,composite z-score,[2],1.25
same,composite z-score,[3],0.806
same,composite z-score,[4],1.01
same,composite z-score,[5],1.3
same,composite z-score,[6],0.412
same,z-score,[7],-0.115
same,composite z-score,Lefty1,0.464
same,composite z-score,[8],0.833
same,z-score,[9],0.713 (inactive)
COc1ccccc1CN1C(=O)c2ccccc2[C@@]2(Cc3ccccc3N(CC(C)C)C2=O)[C@@H]1c1ccc(CO)cc1,composite z-score,[1],-0.259
same,composite z-score,[2],-0.827
same,composite z-score,[3],-0.362
same,composite z-score,[4],-0.705
same,composite z-score,[5],-0.114
same,composite z-score,[6],-0.556
same,z-score,[7],0.379
same,composite z-score,Lefty1,-0.0355
same,composite z-score,[8],-0.219
same,z-score,[9],-0.35 (inactive)
C=CCOC(=O)[C@@H]1[C@H]2C(=O)O[C@H](c3ccccc3)[C@H](c3ccccc3)N2[C@H](c2ccc(OCCOC(=O)[C@@H]3C[C@@H]4C(=O)NCC(=O)N4[C@@H]3c3ccc(O)cc3)cc2)[C@@]12C(=O)Nc1ccc(I)cc12,composite z-score,[1],1.88
same,composite z-score,[2],1.21
same,composite z-score,[3],0.823
same,composite z-score,[4],0.342
same,composite z-score,[5],1.36
same,composite z-score,[6],1.27
same,z-score,[7],-1.73
same,composite z-score,Lefty1,0.734
same,composite z-score,[8],0.86
same,z-score,[9],0.401 (inactive)
CCOC(=O)C[C@H]1[C@H](OC(=O)c2ccc(C(=O)c3ccccc3)cc2)[C@@H](NC(=O)c2ccccc2)c2cc(OCCCO)ccc2N1C(=O)c1ccc2ccccc2n1,composite z-score,[1],1.03
same,composite z-score,[2],1.06
same,composite z-score,[3],0.281
same,composite z-score,[4],0.788
same,composite z-score,[5],-0.0746
same,composite z-score,[6],-0.268
same,z-score,[7],0.586
same,composite z-score,Lefty1,0.536
same,composite z-score,[8],0.324
same,z-score,[9],-0.417 (inactive)
C#C[C@H](O[Si](C#Cc1ccc(Oc2ccccc2)cc1)(C(C)C)C(C)C)c1ccccc1,composite z-score,[1],-0.179
same,composite z-score,[2],0.679
same,composite z-score,[3],-0.6
same,composite z-score,[4],0.385
same,composite z-score,[5],0.101
same,composite z-score,[6],0.137
same,z-score,[7],-1.83
same,composite z-score,Lefty1,0.104
same,composite z-score,[8],0.0936
same,z-score,[9],0.0848 (inactive)
C=CCNC(=O)[C@@H]1[C@H]2C(=O)O[C@H](c3ccccc3)[C@H](c3ccccc3)N2[C@H](c2ccc(O)cc2)[C@@]12C(=O)Nc1ccc(C#CCNC(N)=O)cc12,composite z-score,[1],-0.22
same,composite z-score,[2],-0.222
same,composite z-score,[3],0.186
same,composite z-score,[4],-0.609
same,composite z-score,[5],0.842
same,composite z-score,[6],-0.598
same,z-score,[7],-1.27
same,composite z-score,Lefty1,0.538
same,composite z-score,[8],0.414
same,z-score,[9],-0.895 (inactive)
COc1ccc(C#Cc2ccc3c(c2)[C@]2(C(=O)N3)[C@H](C(=O)NC[C@H](O)c3ccccc3)[C@H]3C(=O)O[C@H](c4ccccc4)[C@H](c4ccccc4)N3[C@@H]2c2ccc(O)cc2)cc1,composite z-score,[1],2.71
same,composite z-score,[2],1.23
same,composite z-score,[3],0.521
same,composite z-score,[4],0.901
same,composite z-score,[5],1.08
same,composite z-score,[6],0.811
same,z-score,[7],-1.57
same,composite z-score,Lefty1,0.767
same,composite z-score,[8],0.947
same,z-score,[9],0.656 (inactive)
NC(=O)NCC#Cc1ccc2c(c1)[C@]1(C(=O)N2)[C@H](c2ccc(O)cc2)N2[C@H](c3ccccc3)[C@H](c3ccccc3)OC(=O)[C@H]2[C@@H]1C(=O)O,composite z-score,[1],0.948
same,composite z-score,[2],-0.404
same,composite z-score,[3],-0.415
same,composite z-score,[4],-0.159
same,composite z-score,[5],-0.386
same,composite z-score,[6],-0.912
same,z-score,[7],-0.61
same,composite z-score,Lefty1,-0.283
same,composite z-score,[8],-0.142
same,z-score,[9],0.323 (inactive)
C=CC1(C(=O)OC)CC=C(C(=O)OC)CC1 (stereo not given),composite z-score,[1],0.731
same,composite z-score,[2],0.901
same,composite z-score,[3],0.286
same,composite z-score,[4],0.862
same,composite z-score,[5],0.65
same,composite z-score,[6],0.653
same,z-score,[7],0.263
same,composite z-score,Lefty1,0.308
same,composite z-score,[8],0.184
same,z-score,[9],0.723 (inactive)
CC(C)C(O)C1C=CC2C(=O)N(c3ccccc3)C(=O)C2N1Nc1ccc([N+](=O)[O-])cc1 (stereo not given),composite z-score,[1],0.663
same,composite z-score,[2],1.17
same,composite z-score,[3],0.774
same,composite z-score,[4],0.954
same,composite z-score,[5],-0.197
same,composite z-score,[6],-0.378
same,z-score,[7],-0.0625
same,composite z-score,Lefty1,-0.0809
same,composite z-score,[8],1.01
same,z-score,[9],1.18 (inactive)
O=C1c2ccccc2[C@](Cc2ccccc2I)(C(=O)NCC(F)(F)F)[C@H](c2ccc(CO)cc2)N1Cc1ccccc1Cl,composite z-score,[1],-0.176
same,composite z-score,[2],1.19
same,composite z-score,[3],1.22
same,composite z-score,[4],0.722
same,composite z-score,[5],1.1
same,composite z-score,[6],0.138
same,z-score,[7],0.423
same,composite z-score,Lefty1,0.883
same,composite z-score,[8],0.549
same,z-score,[9],0.406 (inactive)
C=C[C@H](OC)[C@@H](OC(=O)Nc1ccc(OC)cc1)c1ccc(O)c(F)c1,composite z-score,[1],2.08
same,composite z-score,[2],0.424
same,composite z-score,[3],-0.585
same,composite z-score,[4],-1.5
same,composite z-score,[5],-1.07
same,composite z-score,[6],-1.23
same,z-score,[7],-0.944
same,composite z-score,Lefty1,-0.288
same,composite z-score,[8],-1.28
same,z-score,[9],-6.53 (inactive)
C=C(/C(=C/C[C@H](OC(C)=O)c1ccccc1OCCO)c1cnc2ccccc2c1)C(C)C,composite z-score,[1],-0.577
same,composite z-score,[2],0.0336
same,composite z-score,[3],0.119
same,composite z-score,[4],-0.498
same,composite z-score,[5],1.3
same,composite z-score,[6],0.58
same,z-score,[7],1.12
same,composite z-score,Lefty1,0.505
same,composite z-score,[8],1.07
same,z-score,[9],-1.14 (inactive)
